# Screening data (PubChem)
# A selection: hits, their analogues and other compounds. The true share with any hit is near 9.5%.
# Pf growth 96h: P. falciparum growth inhibition at 96 hours; P. falciparum luciferase reporter growth, 96 h; Potency, µM (doses to about 28.7 µM), inactives show at the top dose activity change, negative = inhibition, usual class: inhibitors; actives 6.9% (n = 320,000); active = well fitted inhibition curve with a large enough effect; inconclusive = small, poorly fitted or top-dose-only effect, or another doubt; inactive = no such curve, though single readings can be large or run the other way; also: % is scaled to controls: 0 for no effect and ±100 for the full control effect
#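 Compounds incubated with erythrocytes infected by luciferase-expressing P. falciparum (2% hematocrit, 0.05% parasitemia final) for 96 hours, 37 C in 5% CO2. Growth inhibition scored as decreased luciferase luminescence.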
# SARS PLpro yeast: blocks SARS-CoV papain-like protease in a yeast assay; S. cerevisiae expressing SARS-CoV PLpro, growth rescue; Potency, µM (highest dose often 32.9 µM), for the others: at the highest dose activity, positive = growth rescue, usual class: activators; actives 0.19% (n = 330,000); AID 485353; also: 0% is about no effect; nearly all actives have a fitted effect of over 55% in size
# Pf growth 48h: P. falciparum growth inhibition at 48 hours (one generation); actives 5.9% (n = 310,000); P. falciparum luciferase growth in erythrocytes, 48 h; AID 504832; Potency, µM (highest dose often 28.7 µM), inactives show at the top dose activity change, negative = inhibition, actives largely listed as inhibitors; active = well fitted inhibition curve with a large enough effect; inconclusive = small, poorly fitted or top-dose-only effect, or another doubt; inactive = no such curve, though single readings can be large or run the other way; also: % is scaled to controls: 0 for no effect and ±100 for the full control effect
#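 Erythrocytes infected with P. falciparum carrying an integrated firefly luciferase reporter (2% hematocrit, 0.1% parasitemia final) were exposed to compounds in RPMI 1640 with 0.5% Albumax at 37 C, 5% CO2. Growth inhibition was scored as reduced luminescence.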
# RE007 growth inh: less growth of the S. pombe RE007 Vpr strain. S. pombe RE007 Vpr strain, BacTiter-Glo ATP luminescence, 24 h. Potency, µM (highest dose often 92.2 µM), inactives show top-dose activity change, negative = less growth, most hits filed as inhibitors. actives 0.21% (n = 360,000); active = well fitted falling curve with a large enough effect; inconclusive = small, poorly fitted or top-dose-only effect; inactive = no such curve, though single readings can be large or run the other way; also: % is scaled to controls: 0 for no effect and ±100 for the full control effect; nearly all actives have a fitted effect of over 50% in size
#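 Fission yeast RE007 carrying one integrated HIV-1 vpr copy, seeded at OD 0.01 in PMG+AL medium with 23 nL pinned compound. Grown 24 h at 30 degrees; viability read by BacTiter-Glo luminescence after 5 min.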
# NS1 function inh: blocks influenza NS1 protein function | Potency, µM (top dose mostly 46.1 µM), without a hit: at the highest dose activity, positive = more growth | AID 2326 | actives 0.4% (n = 270,000); also: actives are rising curves; nearly all actives have a fitted effect of over 50% in size
#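 Recovery from NS1-induced slow growth read by OD600 in budding yeast switched to galactose assay medium (pH 6.0, -URA) at 1:100 dilution. Compound 23 nl per well; the matching strain lacking NS1 serves as control.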
# An asterisk follows results filed as active; ? = inconclusive; / = no result shown; [ ] = dose if it differs, or a comment. Unless noted, calls follow the shape of the full dose curve. Potency is read from the fitted curve at half-maximal effect.
SMILES,Pf growth 96h,SARS PLpro yeast,Pf growth 48h,RE007 growth inh,NS1 function inh
CCOC(=O)c1c(C)[nH]c(C)c1C(=O)CSc1nc2ccccc2c(=O)n1-c1ccc(Cl)cc1,9.3µM*,3%,?,-4%,?
CC(=O)NCc1nnc2c3ccccc3c(-c3ccccc3)nn12,22%,-1%,-32%[5.75 µM],5%,10%
COc1ccc(C(=O)COC(=O)c2cc(S(=O)(=O)N3CCCCC3)ccc2N2CCOCC2)c(OC)c1,9.3µM*,-15%,9.3µM*,-5%,/
C#CCOCCOCCOCCNc1nc(N2CCN(C(=O)CCCCCCCCCCNC(=O)Cn3cc(CCCCCN)nn3)CC2)nc(N2CCN(C(=O)CCCCCCCCCCNC(=O)[C@H]([C@@H](C)CC)n3cc(CCCCCN)nn3)CC2)n1,?,6%,10µM*,9%,/
Cc1cc(C)n(S(=O)(=O)c2cc(Cl)ccc2Cl)n1,0%,6%,10µM*,-8%,-1%
COc1ccccc1C(CNC(=O)c1ccc(-c2ccccc2Cl)o1)N1CCCC1 (stereo unspecified),10µM*,9%,15µM*,5%,/
Cc1ccc2[nH]c3c(c2c1)CN(C(C)C)CC3,-2%,2%,10%,-14%,-3%
O=C(CSc1nnc(-c2ccc(O)cc2)o1)Nc1ccccc1Br,?,-1%,32%,0%,5%
CCCCC[C@@H]1C=C(C(=O)O)[C@H](c2ccc(OC)c(OC)c2)N1S(=O)(=O)c1ccc(C)cc1,/,-1%,/,0%,/
COc1ccc(NS(=O)(=O)c2ccc3oc(=O)c4[nH]c(=O)c(=O)n(C)c4c3c2)cc1,11%,-1%,36%,4%,-5%
Cc1ccc(NC(=O)Cn2nc(C)c([N+](=O)[O-])c2C)cc1Cl,14%,0%,0%,3%,/
CN(CC(=O)Nc1ccccc1C(F)(F)F)C(=O)COc1ncnc2ccccc12,17%,1%,-6%,3%,/
O=C(N/N=C/c1sc(N2CCCCC2)nc1-c1cccs1)C1CC1,5.2µM*,-2%,10µM*,-10%,/
CCOC(=O)N1CCC(N2CCCC(C(=O)c3cc(C)c(OC)c(C)c3)C2)CC1 (stereo unspecified),-16%,2%,?,-5%,-5%
Cc1ccc(C(=O)N2CCN(c3ccccc3)CC2)cc1S(=O)(=O)N1CCCC1,12%,1%,?,22%,-3%
CC12Cc3ccc4ccccc4c3C=C1C[N+](C)(C)C2 (stereo unspecified),1.7µM*,-1%,/,-19%,1%
CC(NC(=O)c1ccc(OC2CCN(Cc3ccccn3)CC2)cc1)c1nccs1 (stereo unspecified),13µM*,4%,-12%,23%,6%
Cc1nc(-c2cccc(S(=O)(=O)N3CCOCC3)c2)cs1,72%,7%,13µM*,-5%,19%
CCOc1ccc(NS(=O)(=O)c2ccc(C(=O)NCc3ccncc3)cc2)cc1,-4%,-5%,?,8%,/
CCOC(=O)N1CCC(N2C(=O)c3ccccc3C2Nc2cc(C)cc(C)c2)CC1 (stereo unspecified),?,-1%,?,1%,-4%
CCN(CC)c1nc(-c2ccccn2)nc(-c2ccccc2)c1C#N,4.1µM*,12%,?,26%,/
CC(=O)Nc1ccc(S(=O)(=O)N2CCN(S(=O)(=O)c3ccccc3)CC2)cc1,?,-15%,?,15%,-10%
c1ccc2c(c1)nc(N1CCOCC1)c1nncn12,?,-3%,/,-18%,-8%
COC(=O)C1=C(c2ccc(Cl)c(C(F)(F)F)c2)C[C@@H]2CC[C@H]1N2C(=O)NCCO,-7%,-2%,?,12%,/
O=C(Nc1cccnc1)Nc1cc(Cl)cc(Cl)c1,?,-3%,?,-8%,-4%
SMILES,Pf growth 96h,SARS PLpro yeast,Pf growth 48h,RE007 growth inh,NS1 function inh
Cc1cccc(-n2c(SCC(=O)O)nc3sc4c(c3c2=O)CCCC4)c1,33%,-2%,-8%,-19%,3%
CC1(C)CC(=O)C2=C(C1)c1c(ccc3ccccc13)NC2c1ccc(Br)o1 (stereo unspecified),?,2%,/,15%,-2%
CCCOCc1ccc(O)c2ncccc12,4.7µM*,-17%,12µM*,40µM*,-79%
O=C(c1ccco1)N(Cc1ccccc1)c1cccc([N+](=O)[O-])c1,6.6µM*,0%,?,3%,/
O=C(C1CCN(Cc2cc(Cl)ccc2O)CC1)N1CCN(Cc2ccccc2)CC1,9%,3%,?,-2%,-8%
CCN(CC(=O)Nc1c(F)cccc1F)C(=O)C1CCN(C(=O)Nc2ccccc2)CC1,?,-1%,?,6%,/
COC(CNC(=O)CCc1c(C)nc2c(-c3ccc(F)cc3)c(C)nn2c1C)OC,?,-3%,-29%,7%,3%
COc1ccc2cc(C(=O)C3CCCN(Cc4cccc(C)n4)C3)ccc2c1 (stereo unspecified),?,1%,0.66µM*,-14%,-3%
O=C(Nc1ccc(Cl)cc1)N1CCC(CO)(Cc2ccccc2)CC1,2.6µM*,-2%,-9%,4%,-3%
CCc1nn2c(=O)cc(COC(=O)c3cc(Cl)c(OC)c(OC)c3)nc2s1,?,-3%,12µM*,9%,/
Cc1ccccc1CN1CCN(S(=O)(=O)c2ccc(Cl)s2)CC1,13µM*,-6%,13%,7%,-26%
COC(=O)C1=C(c2ccc(OC(F)(F)F)cc2)C[C@@H]2CC[C@H]1N2C(=O)NCCOc1ccccc1,4.7µM*,-3%,12µM*,6%,/
OCC1(Cc2ccc(Cl)cc2)CCN(CCCc2ccccc2)CC1,3%,1%,?,-23%,-3%
COc1ccccc1-c1noc(CCC(=O)NC2CCCC2)n1,2.6µM*,11%,-2%,2%,13%
CCOC(=O)COn1c(-n2nc(C)cc2C)nc2ccccc2c1=O,1.5µM*,0%,3.7µM*,-5%,4%
CC(=O)c1cccc(NC(=O)c2cc(S(=O)(=O)N3CCCCC3)ccc2N2CCOCC2)c1,/,/,/,-6%,/
CCOC(=O)C(O)(c1ccc(NC(=O)c2ccc(Cl)c(Cl)c2)cc1)C(F)(F)F (stereo unspecified),?,-3%,9.3µM*,?,-7%
Cc1sc(NC(=O)CSC2=NCCS2)nc1-c1ccccc1,-58%,-3%,/,-8%,19%
